Results filed as inconclusive are left out. A number with no mark means an inactive call. Calls of active or inactive are those of the source. The call rests on the fitted dose curve.
Target: Cytochrome P450 1A2 (Homo sapiens) (UniProt P05177)
Test: p450-cyp1a2 (AID 410);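 on activity change, negative = inhibition: -100% = full effect of reference inhibitor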
Details: recombinant CYP1A2, luciferin-ME demethylation, luminescence; series mostly up to 57 µM
Method: The P450 gene superfamily is involved in metabolism and the clearance of xenobiotics. This assay used human CYP1A2 to measure the demethylation of luciferin 6' methyl ether (Luciferin-ME; Promega-Glo) to luciferin. The luciferin is then measured by luminescence after the addition of a luciferase detection regeant. Luciferin-ME concentration in the assay was equal to its Km for CYP1A2.
NCGC Assay Protocol Summary:
Two uL of enzyme and substrate mix (final concentrations: 20nM CYP1A2, 100uM Luciferin-ME, 100mM KPO4) were dispensed into a white, solid bottom 1536-well microtiter plate. 23nL of compound was transferred by a pin tool. The plate was incubated at room temperature for 10 min. Two uL of an NADPH regeneration solution (Promega supplied reagent) was dispensed and the reaction was allowed to continue for 60 min at room temperature. Then the reaction was stopped by reconstituted detection reagent. After another 20 min of incubation the plate was read on the ViewLux (Perkin Elmer) at 60 sec exposure and 2x2 binning. This protocol was carried out with Promega-Glo reagents and further information can be found at http://www.promega.com/tbs/tb325/tb325.pdf. Data were normalized to the to AC100 inhibition (57 uM furafylline).
Potency means the concentration at half of the fitted maximal effect.

Sequence of Cytochrome P450 1A2 (Homo sapiens) (P05177 whole entry, looked up): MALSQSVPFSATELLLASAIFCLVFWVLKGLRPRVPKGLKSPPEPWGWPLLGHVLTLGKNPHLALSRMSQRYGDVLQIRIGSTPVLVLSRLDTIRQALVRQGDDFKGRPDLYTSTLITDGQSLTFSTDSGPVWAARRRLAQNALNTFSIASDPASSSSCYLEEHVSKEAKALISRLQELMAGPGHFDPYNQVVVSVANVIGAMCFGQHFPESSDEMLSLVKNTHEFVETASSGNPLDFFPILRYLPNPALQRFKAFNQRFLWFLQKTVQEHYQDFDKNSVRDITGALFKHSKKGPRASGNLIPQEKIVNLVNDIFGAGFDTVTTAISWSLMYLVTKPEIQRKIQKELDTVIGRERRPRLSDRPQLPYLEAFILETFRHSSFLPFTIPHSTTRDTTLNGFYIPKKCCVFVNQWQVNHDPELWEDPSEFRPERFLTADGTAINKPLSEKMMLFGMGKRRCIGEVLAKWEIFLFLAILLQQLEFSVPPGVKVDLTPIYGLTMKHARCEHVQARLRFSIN

SMILES	Potency	activity change, negative = inhibition
COC(=O)[C@@]1(Cc2ccc(OC)cc2)[C@H]2c3cc(C(=O)N4CCCC4)n(Cc4cc(F)cc5c4OCOC5)c3C[C@H]2CN1C(=O)c1ccccc1	inactive	–
CC(C)[C@@H](CC(=O)N[C@@H]1CCCC[C@H]1C(=O)N[C@H](CC(=O)N[C@@H](CCC(=O)O)CC(=O)O)Cc1c[nH]c2ccccc12)NC(=O)C[C@H](CO)NC(=O)[C@@H]1CCCC[C@H]1N	inactive	–
CC(C)C[C@@H](CC(=O)N[C@@H](CCC(=O)O)CC(=O)O)NC(=O)[C@@H]1CNCC[C@H]1NC(=O)C[C@@H](NC(=O)C[C@H](Cc1ccccc1)NC(=O)[C@@H]1CNCC[C@H]1N)C(C)C	31.6 µM (active)	–
CCC/C=C(\CCC)C(NC(=O)c1ccc(-c2ccccc2)cc1)c1ccc(C(=O)OC)cc1 (stereo not given)	0.631 µM (active)	–
COC(=O)[C@@]1(Cc2ccccc2)[C@H]2c3cc(C(=O)N(C)C)n(Cc4ccsc4Br)c3C[C@H]2CN1C(=O)c1ccccc1	inactive	–
CC1=C(C(=O)OCc2ccccc2)C(c2ccc(Cl)cc2)NC(=O)N1CCCCCC(=O)O (stereo not given)	25.1 µM (active)	–
Cc1cc(Cc2cc(Cc3cc(C)cc(C(C)(C)C)c3O)c(C)cc2C)c(O)c(C(C)(C)C)c1	–	-17.2% [at 2.29 µM]
CCCCCCCCCCCCCCCCCCOC[C@@H](COP(=O)([O-])OCC[N+](C)(C)C)OC	inactive	–
CCC/C=C(\CCC)C(NC(=O)c1cccs1)c1ccc(C(=O)OC)cc1 (stereo not given)	5.01 µM (active)	–
CCCC[C@@H]1C[C@H]1C(NC(=O)c1ccco1)c1ccc(-c2ccccc2)cc1 (stereo not given in full)	5.01 µM (active)	–
C[C@@H](C(=O)Nc1ccc2ccccc2c1)[C@H]1C[C@]1(C)[C@H](NS(=O)(=O)c1ccc2ccccc2c1)c1ccccc1	inactive	–
CC(C)C[C@@H](CC(=O)N[C@@H](CCC(=O)O)CC(=O)O)NC(=O)[C@@H]1CCCC[C@H]1NC(=O)C[C@@H](NC(=O)C[C@H](CO)NC(=O)[C@@H]1CCCC[C@H]1N)C(C)C	inactive	–
COc1cc(/C=C\C(=O)N2CCC=CC2=O)cc(OC)c1OC	0.2 µM (active)	–
COC(=O)[C@@]1(Cc2ccc(F)cc2)[C@H]2c3cc(C(=O)N4CCCC4)n(Cc4ccc(C)c(F)c4F)c3C[C@H]2CN1C(=O)c1ccccc1	inactive	–
CC(C)C[C@@H](CC(=O)N[C@H](CC(=O)N[C@@H]1CCCC[C@H]1C(=O)N[C@H](CC(=O)N[C@@H](CCC(=O)O)CC(=O)O)CC(C)C)C(C)C)NC(=O)[C@@H]1CNCC[C@H]1N	inactive	–
C#CCCCC(=S)Nc1ccccc1	12.6 µM (active)	–
COC(=O)[C@H]1C[C@@H]1[C@H](NC(=O)c1cnccn1)c1ccccc1	15.8 µM (active)	–
CC1(C)C(=O)C(c2ccccc2)=C2CN3C(=O)N(CCc4ccccc4)C(=O)C3(Cc3ccc(F)cc3)C=C21 (stereo not given)	15.8 µM (active)	–
C=C(CC1([C@@H](NP(=O)(c2ccccc2)c2ccccc2)[C@H]2C[C@@H]2CCCC)CC1)c1cccc(OC)c1	12.6 µM (active)	–
COC(=O)[C@@]1(Cc2ccccc2)[C@H]2c3cc(C(=O)N4CCCC4)n(C)c3C[C@H]2CN1C(=O)c1ccccc1	25.1 µM (active)	–

SMILES	Potency	activity change, negative = inhibition
O=c1ccn([C@H]2O[C@H](CO)[C@@H](O)[C@@H]2O)c(=O)[nH]1	inactive	–
COC(=O)C1(CC(C)C)C=C2C(=C(C(C)C)C(=O)C2C)CN1 (stereo not given)	15.8 µM (active)	–
C[C@@H](C(=O)NCc1ccccn1)[C@H]1C[C@]1(C)[C@H](NC(=O)OCc1ccccc1)c1ccccc1	25.1 µM (active)	–
COC(=O)[C@@]1(Cc2ccccc2)[C@H]2c3cc(C(=O)N4CCCC4)n(Cc4ccc(C(F)(F)F)nc4)c3C[C@H]2CN1C(=O)c1ccccc1	inactive	–
NCCC[C@@H](CC(=O)N[C@@H]1CCCC[C@H]1C(=O)N[C@H](CC(=O)N[C@@H](CCC(=O)O)CC(=O)O)Cc1c[nH]c2ccccc12)NC(=O)C[C@H](Cc1c[nH]c2ccccc12)NC(=O)[C@@H]1CCCC[C@H]1N	inactive	–
COC(=O)[C@H](C)[C@@H]1C[C@@]1(C)[C@@H](NC(=O)OCc1ccccc1)c1ccccc1	15.8 µM (active)	–
C[C@@H](C(=O)Cc1ccc2ccccc2c1)[C@@H]1C[C@@]1(C)[C@@H](NP(=O)(c1ccccc1)c1ccccc1)c1ccccc1	10 µM (active)	–
C[C@@H](C(=O)NCc1nc2ccccc2[nH]1)[C@@H]1C[C@@]1(C)[C@@H](NC(=O)OCc1ccccc1)c1ccccc1	12.6 µM (active)	–
COC(=O)[C@@]1(Cc2ccc(OC)cc2)[C@H]2c3cc(C(=O)N(C)C)n(CCN4CNCC4=O)c3C[C@H]2CN1C(=O)c1ccccc1	20 µM (active)	–
COC(=O)[C@@H]1C[C@H]1[C@@H](NC(=O)c1cnccn1)c1ccccc1	12.6 µM (active)	–
O=C(NCc1nc2ccccc2[nH]1)[C@H]1C[C@@H]1[C@H](NP(=O)(c1ccccc1)c1ccccc1)c1ccccc1	15.8 µM (active)	–
COC(=O)c1ccc(C(NC(=O)c2ccccc2)[C@]2(C)C[C@H]2C2CCCCC2)cc1 (stereo not given in full)	inactive	–
CC(C)C[C@@H](CC(=O)N[C@@H](CCC(=O)O)CC(=O)O)NC(=O)[C@@H]1CNCC[C@H]1NC(=O)C[C@@H](NC(=O)C[C@H](Cc1c[nH]c2ccccc12)NC(=O)[C@@H]1CNCC[C@H]1N)C(C)C	inactive	–
Cc1cc(CNC(=O)[C@@H]2C[C@H]2[C@@H](NP(=O)(c2ccccc2)c2ccccc2)c2ccccc2)nn1C	inactive	–
COC(=O)[C@@H]1C[C@H]1[C@@H](NC(=O)c1cc(C)on1)c1ccccc1	20 µM (active)	–
COc1ccc2c(c1)CN([C@H](C)[C@@H]1CC[C@@H]3[C@H]4CC[C@H]5C[C@@H](O)CC[C@@]5(C)[C@H]4CC[C@]31C)CO2	–	-18% [at 2.29 µM]
C[C@@H](C(=O)Nc1ccc2ccccc2c1)[C@H]1C[C@]1(C)[C@H](NS(=O)(=O)c1ccc(-c2ccccc2)cc1)c1ccccc1	15.8 µM (active)	–
O=C1[C@@H]2C=CC=CC2=NC(=S)N1CCN1CCC(=C(c2ccc(F)cc2)c2ccc(F)cc2)CC1	inactive	–
C[C@@]1(C(NC(=O)Cc2ccc(C(F)(F)F)cc2)c2ccc(-c3ccccc3)cc2)C[C@H]1C1CCCCC1 (stereo not given in full)	inactive	–
CC1=CC(=O)CC(C)(C)[C@@]1(O)/C=C\C(C)=C\C(=O)O	inactive	–

From PubChem BioAssay (NCATS)
